Measured values reported in paper PMC5540273 (PLoS ONE, 2017).

How the values were obtained:
Settings in all cases: concentration: 1 μM, replicates: in singlicate; n = 1
[1] = tested on: AKT3
[2] = tested on: ALK
[3] = tested on: T1, AMPK-alpha1
T1 construct: gene PRKAA1

[4] = tested on: T2, AMPK-alpha2
T2 construct: gene PRKAA2

[5] = tested on: ANKK1
[6] = tested on: T3, ARK5
T3 construct: gene NUAK1

[7] = tested on: T4, ASK1
T4 construct: gene MAP3K5

[8] = tested on: T5, ASK2
T5 construct: gene MAP3K6

[9] = tested on: AURKB
[10] = tested on: AURKC
[11] = tested on: AXL
[12] = tested on: T6, BIKE
T6 construct: gene BMP2K

[13] = tested on: BLK
[14] = tested on: BMPR1A
[15] = tested on: BMPR1B
[16] = tested on: BMPR2
[17] = tested on: BMX
[18] = tested on: BRAF
[19] = tested on: T7, BRK
T7 construct: gene PTK6

[20] = tested on: AURKA
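Further: KINOMEscan kinase panel screen.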

Compound | %Inh [1] [%] | %Inh [2] [%] | %Inh [3] [%] | %Inh [4] [%] | %Inh [5] [%] | %Inh [6] [%] | %Inh [7] [%] | %Inh [8] [%] | %Inh [9] [%] | %Inh [10] [%] | %Inh [11] [%] | %Inh [12] [%] | %Inh [13] [%] | %Inh [14] [%] | %Inh [15] [%] | %Inh [16] [%] | %Inh [17] [%] | %Inh [18] [%] | %Inh [19] [%] | %Inh [20] [%]
Nc1nc(-c2ccc3c(N)n[nH]c3c2)cc(N2CCC[C@@H](C(=O)Nc3ccccc3)C2)n1.O=C(O)C(F)(F)F.O=C(O)C(F)(F)F [GSK2288359] | 0 | 5 | 9 | 26 | 12 | 0 | 1 | 0 | 0 | 34 | 0 | 29 | 0 | 0 | 0 | 10 | 0 | 5 | 5 | –
CC(C)(C)c1ccc(-n2cnc3c(N)ncnc32)cc1 [SKF-97263] | 0 | 7 | 14 | 21 | 24 | 10 | 1 | 1 | 16 | 16 | 15 | 19 | 6 | 0 | 5 | 6 | 16 | 0 | 6 | 7
Clc1ccc(-c2cc(-c3c[nH]nc3-c3ccccn3)ccn2)cc1 [GW681251] | 0 | 19 | 2 | 0 | 0 | 4 | 0 | 0 | 8 | 17 | 0 | 23 | 35 | 0 | 0 | 0 | 10 | 0 | 0 | 4
Cc1ccc(NC(=O)c2cccc(C#N)c2)cc1-c1ccc(C(=O)Nc2ccncc2)cc1 [GSK1398463] | 0 | 31 | 0 | 15 | 0 | 33 | 3 | 8 | 12 | 6 | 11 | 24 | 31 | 0 | 0 | 0 | 26 | 29 | 14 | 7
O=C(c1ccc(-c2cc(-c3c[nH]nc3-c3ccccn3)ccn2)cc1)N1CCCC1 [GW792479] | 0 | 16 | 0 | 12 | 0 | 0 | 4 | 0 | 11 | 0 | 0 | 18 | 9 | 0 | 9 | 0 | 12 | 0 | 0 | 0
NC(=O)c1sc(-n2cnc3ccccc32)cc1OCc1ccccc1F [GSK1024306] | 0 | 5 | 6 | 0 | 0 | 31 | 0 | 0 | 0 | 38 | 0 | 60 | 0 | 0 | 0 | 27 | 6 | 0 | 14 | 0
COC(=O)c1cccc(NC(=O)NCCNc2ccnc(Nc3ccc(F)cc3)n2)c1 [GSK1379883] | 0 | 32 | 0 | 18 | 1 | 0 | 0 | 0 | 0 | 32 | 5 | 22 | 0 | 0 | 0 | 0 | 21 | 0 | 24 | 21
Cl.Cl.c1ccc(-c2cc3ccncc3cc2OC2CCNCC2)cc1 [GSK1122999] | 0 | 23 | 16 | 22 | 0 | 13 | 0 | 4 | 10 | 28 | 27 | 27 | 41 | 0 | 0 | 0 | 17 | 0 | 8 | 17
CCCc1ccc(S(=O)(=O)NC2CCN(c3ccnc(Nc4ccc(OC)cc4)n3)C2)cc1 (stereo not shown) [GSK1379737] | 0 | 30 | 0 | 0 | 0 | 0 | 0 | 0 | 32 | 0 | 0 | 0 | 30 | 0 | 0 | 8 | 0 | 0 | 6 | 0
COC(=O)c1c(-c2ccccc2)c2cc(Cl)ccc2c(=O)n1Cc1ccc(S(C)(=O)=O)cc1 | 0 | 8 | 7 | 0 | 0 | 19 | 6 | 6 | 12 | 0 | 0 | 0 | 0 | 0 | 5 | 0 | 17 | 65 | 7 | 4
Nc1nc(-c2cccnc2)c(-c2ccnc3ccccc23)s1 [GW684083] | 0 | 22 | 23 | 20 | 5 | 0 | 0 | 10 | 7 | 10 | 7 | 34 | 58 | 0 | 55 | 28 | 34 | 0 | 9 | 0
Nc1nc(-c2ccc3c(N)n[nH]c3c2)cc(N2CCCCC2)n1 [GSK2228768] | 0 | 14 | 0 | 0 | 3 | 0 | 0 | 9 | 14 | 23 | 0 | 56 | 4 | 0 | 0 | 0 | 0 | 0 | 0 | 0
O=C(CCO)NCCn1ccc2ncnc(Nc3ccc(Oc4cccc(C(F)(F)F)c4)c(Cl)c3)c21 | 0 | 0 | 0 | 0 | 0 | 0 | 0 | 0 | 0 | 0 | 0 | 0 | 0 | 0 | 0 | 0 | 0 | 0 | 13 | 0
c1ccc(-c2ccc3c(-c4ccnc(Nc5ccc6c(c5)OCCO6)n4)cnn3n2)cc1 [GW818941] | 18 | 0 | 19 | 25 | 4 | 15 | 7 | 0 | 0 | 26 | 11 | 27 | 12 | 0 | 0 | 12 | 8 | 0 | 9 | 0
FC(F)(F)c1ccc(-c2nn3ncccc3c2-c2ccnc(Nc3cccc(C(F)(F)F)c3)n2)cc1 [GW828205] | 15 | 0 | 12 | 0 | 0 | 6 | 0 | 0 | 14 | 12 | 0 | 1 | 1 | 0 | 0 | 0 | 0 | 0 | 0 | 0
CCC(CC)(CC)n1cnc2c(N)ncnc21 [SKF-97620] | 2 | 0 | 8 | 54 | 17 | 0 | 2 | 26 | 24 | 0 | 0 | 0 | 0 | 7 | 16 | 53 | 0 | 10 | 0 | 28

Compound | %Inh [1] [%] | %Inh [2] [%] | %Inh [3] [%] | %Inh [4] [%] | %Inh [5] [%] | %Inh [6] [%] | %Inh [7] [%] | %Inh [8] [%] | %Inh [9] [%] | %Inh [10] [%] | %Inh [11] [%] | %Inh [12] [%] | %Inh [13] [%] | %Inh [14] [%] | %Inh [15] [%] | %Inh [16] [%] | %Inh [17] [%] | %Inh [18] [%] | %Inh [19] [%] | %Inh [20] [%]
O=c1cc(N2CCOCC2)nc2n(Cc3cccc(Cl)c3)ccn12 [GSK2296823] | 0 | 32 | 0 | 0 | 22 | 14 | 0 | 0 | 3 | 1 | 0 | 20 | 9 | 0 | 0 | 0 | 20 | 10 | 7 | 0
C[C@H]1CC[C@@H](C(=O)Nc2ccccc2)CN1c1cc(-c2ccc3c(N)n[nH]c3c2)nc(N)n1 [GSK2283293] | 0 | 30 | 0 | 13 | 11 | 1 | 0 | 5 | 6 | 25 | 0 | 23 | 50 | 0 | 0 | 0 | 7 | 0 | 19 | 0
FC(F)(F)c1cc(Nc2nccc(-c3c(-c4ccc(Cl)cc4)nn4ncccc34)n2)ccc1Cl [GW829351] | 0 | 8 | 0 | 0 | 0 | 0 | 0 | 0 | 0 | 0 | 0 | 0 | 0 | 0 | 0 | 4 | 0 | 0 | 0 | 5
CCc1nc(-c2cccc(C)c2)c(-c2ccnc(NC(=O)c3ccccc3)c2)s1 | 0 | 27 | 16 | 1 | 0 | 0 | 9 | 0 | 6 | 0 | 0 | 0 | 16 | 0 | 9 | 8 | 0 | 17 | 0 | 17
Clc1cc(Nc2ncnc3cc[nH]c23)ccc1OCc1ccccn1 | 5 | 0 | 20 | 0 | 20 | 0 | 5 | 0 | 13 | 0 | 19 | 0 | 0 | 25 | 8 | 17 | 20 | 0 | 4 | 35
FC(F)(F)c1ccc(-c2cc(-c3c[nH]nc3-c3ccccn3)ccn2)cc1 [GW599550] | 0 | 24 | 4 | 16 | 20 | 0 | 5 | 0 | 17 | 14 | 20 | 13 | 39 | 0 | 0 | 25 | 19 | 0 | 8 | 18
CS(=O)(=O)CCNCc1ccc(-c2ccc3ncnc(Nc4ccc(OCc5ccccc5)c(Cl)c4)c3c2)o1.Cl [GW574783] | 27 | 18 | 9 | 24 | 0 | 18 | 0 | 0 | 4 | 2 | 42 | 19 | 49 | 0 | 0 | 0 | 19 | 9 | 0 | 0
COc1cc2ncnc(Nc3ccc(OCc4ccccc4Br)c(Cl)c3)c2cc1OC.Cl [GI261590] | 0 | 39 | 11 | 0 | 0 | 3 | 10 | 0 | 35 | 42 | 19 | 5 | 49 | 0 | 0 | 15 | 4 | 7 | 66 | 1
CSc1ccc(NC2=C(c3ccccc3Cl)C(=O)NC2=O)cc1 [SB-342411] | 0 | 0 | 25 | 0 | 20 | 0 | 0 | 0 | 2 | 13 | 3 | 19 | 0 | 0 | 0 | 5 | 34 | 21 | 14 | 21
N#Cc1ccc(Oc2ccc(Nc3ncnc4cc[nH]c34)cc2Cl)cc1 | 0 | 0 | 17 | 15 | 28 | 10 | 18 | 0 | 16 | 11 | 22 | 1 | 28 | 18 | 8 | 25 | 13 | 0 | 11 | 11
Cc1cccc(-c2nc(Nc3ccc4[nH]nnc4c3)c3ccccc3n2)n1 [GW867587] | 0 | 2 | 0 | 0 | 0 | 0 | 0 | 0 | 0 | 0 | 0 | 0 | 3 | 0 | 0 | 8 | 0 | 0 | 0 | 0
O=C(Nc1n[nH]c2nc(-c3ccco3)c(Br)cc12)c1ccc(CN2CCCC2)cc1.O=C(O)[C@H](O)[C@@H](O)C(=O)O [SB-742352] | 8 | 0 | 0 | 8 | 0 | 0 | 0 | 0 | 0 | 0 | 51 | 0 | 0 | 0 | 0 | 0 | 8 | 0 | 0 | 0
CNc1nccc(-c2c(-c3ccc(F)cc3)ncn2C2CCN(C)CC2)n1 [SB-222903] | 0 | 0 | 0 | 16 | 0 | 4 | 0 | 0 | 0 | 0 | 0 | 0 | 36 | 0 | 0 | 11 | 0 | 0 | 0 | 6
CNc1nccc(-c2c(-c3ccc(F)cc3)ncn2CCCN2CCOCC2)n1 [SB-222516] | 14 | 12 | 0 | 9 | 39 | 0 | 9 | 12 | 11 | 21 | 14 | 0 | 17 | 13 | 0 | 30 | 3 | 6 | 0 | 0
Cl.Fc1ccccc1COc1ccc(Nc2ncnc3ccc(-c4nnc(C(F)(F)F)o4)cc23)cc1Cl [GW424170] | 0 | 0 | 0 | 0 | 0 | 0 | 0 | 0 | 0 | 0 | 0 | 9 | 21 | 0 | 0 | 5 | 1 | 0 | 6 | 13
